The values that follow come from PubChem BioAssay (NCATS).

Experiment [1] deals with Cytochrome P450 3A4 (Homo sapiens) (UniProt P08684). As to the kind of experiment: qHTS Assay for Inhibitors and Substrates of Cytochrome P450 3A4 (AID 884). For activity change, negative = inhibition: % is set by controls: 0 for no effect and ±100 for the full control effect. Note: nearly all actives have a fitted effect of over 50% in size. Note: potency is the fitted concentration of half-maximal effect. In outline: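 Luminescent readout of luciferin produced by CYP3A4 (20 nM) dealkylation of Luciferin-PPXE, 25 uM (its KM). NADPH-driven reaction ran 60 min at RT after 10 min compound preincubation; data scaled to 57 uM ketoconazole as 100% inhibition.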

The nature of experiment [2]: Confirmation and Secondary Assay for Modulators of Hemoglobin Beta Chain Splicing at IVS2 654 locus (AID 910).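 Note: per-well total GFP intensity by laser scanning cytometry after 2-day treatment; % of control where 0% means no effect.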 In outline: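 HeLa cells stably carrying EGFP interrupted by mutant beta-globin IVS2-654 intron (CMV-driven) were treated with compound for 2 days at 37C; corrected splicing was scored as total peak GFP intensity per well (488 nm excitation, 500-520 nm emission).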

Experiment [3] is described as follows: Confirmation and Secondary Assay for Modulators of Hemoglobin Beta Chain Splicing at IVS2 705 locus (AID 930).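 Note: HeLa cells stably expressing the EGFP-705 splicing reporter; GFP fluorescence per well restored by corrected splicing of the IVS2-705 intron in EGFP; % of control where 0% means no effect.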 In outline: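 HeLa IVS2-705 EGFP reporter cells, 500/well, compound 2 d at 37C; correct splicing yields fluorescent EGFP. Control: 500 nM antisense PNA. Read-out: total peak GFP intensity.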
A short description of experiment [4]: qHTS Assay for Lipid Storage Modulators (AID 1519; calls by dose curve; for activity change, negative = inhibition: % is set by controls: 0 for no effect and ±100 for the full control effect). To be noted: Drosophila S3 cells, BODIPY lipid droplet/cell ratio, laser cytometry, cells loaded with oleic acid; for activity change, negative = inhibition: at 57.5 µM (top of the series). In outline: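 Cells seeded at 5,000 per well were treated with compounds over a concentration series and loaded with oleic acid (400 uM, as added). Lipid droplet fluorescence (488 nm excitation, 500-530 nm channel) was read by laser-scanning cytometry and normalized to 20 uM Triacsin C.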

Experiment [5] addresses Ubiquitin carboxyl-terminal hydrolase 1 (Homo sapiens) (UniProt O94782). As to the kind of experiment: Inhibitors of USP1/UAF1: Pilot qHTS (AID 504865).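 Note: rhodamine fluorescence freed from ubiquitin-rhodamine substrate followed over time; top concentration of the series differs between compounds; % is set by controls: 0 for no effect and ±100 for the full control effect; nearly all actives have a fitted effect of over 35% in size.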 In outline: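 Kinetic fluorescence assay: 1nM USP1/UAF1, 15 min compound preincubation, then 150nM Ub-Rho; 480/540 nm.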
The mark [6] stands for this setting: measured here: cell count channel max response.
[7] abbreviates: measured here: lipid channel max response.

Records with an inconclusive call do not appear. Calls of active or inactive are those of the source. Unless noted, calls come from the whole dose curve; as a rule, active = well fitted curve in the direction sought with a large enough effect; inconclusive = small, poorly fitted or top-dose-only effect, or another doubt; inactive = no such curve, though single readings can be large; an effect the other way counts as inactive or inconclusive.

Ubiquitin carboxyl-terminal hydrolase 1 (Homo sapiens), sequence (O94782 whole entry, looked up): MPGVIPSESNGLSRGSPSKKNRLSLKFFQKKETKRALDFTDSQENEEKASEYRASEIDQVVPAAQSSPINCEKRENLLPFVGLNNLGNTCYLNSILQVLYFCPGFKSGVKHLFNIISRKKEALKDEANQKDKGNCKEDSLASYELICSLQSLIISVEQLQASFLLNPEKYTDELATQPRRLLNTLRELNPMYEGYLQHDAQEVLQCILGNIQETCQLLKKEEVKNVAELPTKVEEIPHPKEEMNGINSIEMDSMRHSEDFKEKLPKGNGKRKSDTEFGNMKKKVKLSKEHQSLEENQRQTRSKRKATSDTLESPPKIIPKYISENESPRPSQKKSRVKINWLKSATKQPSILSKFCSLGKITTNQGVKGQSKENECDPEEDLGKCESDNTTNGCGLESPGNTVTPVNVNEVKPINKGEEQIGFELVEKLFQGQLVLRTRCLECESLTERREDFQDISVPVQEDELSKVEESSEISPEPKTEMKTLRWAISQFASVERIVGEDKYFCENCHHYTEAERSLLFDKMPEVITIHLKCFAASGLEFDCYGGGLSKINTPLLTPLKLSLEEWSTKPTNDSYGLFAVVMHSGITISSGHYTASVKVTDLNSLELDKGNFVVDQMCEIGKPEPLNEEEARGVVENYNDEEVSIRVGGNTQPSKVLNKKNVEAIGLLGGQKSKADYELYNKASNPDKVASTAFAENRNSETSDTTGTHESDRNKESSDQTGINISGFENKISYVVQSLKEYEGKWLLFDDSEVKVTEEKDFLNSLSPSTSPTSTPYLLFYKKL
Cytochrome P450 3A4 (Homo sapiens), sequence (P08684 whole entry, looked up): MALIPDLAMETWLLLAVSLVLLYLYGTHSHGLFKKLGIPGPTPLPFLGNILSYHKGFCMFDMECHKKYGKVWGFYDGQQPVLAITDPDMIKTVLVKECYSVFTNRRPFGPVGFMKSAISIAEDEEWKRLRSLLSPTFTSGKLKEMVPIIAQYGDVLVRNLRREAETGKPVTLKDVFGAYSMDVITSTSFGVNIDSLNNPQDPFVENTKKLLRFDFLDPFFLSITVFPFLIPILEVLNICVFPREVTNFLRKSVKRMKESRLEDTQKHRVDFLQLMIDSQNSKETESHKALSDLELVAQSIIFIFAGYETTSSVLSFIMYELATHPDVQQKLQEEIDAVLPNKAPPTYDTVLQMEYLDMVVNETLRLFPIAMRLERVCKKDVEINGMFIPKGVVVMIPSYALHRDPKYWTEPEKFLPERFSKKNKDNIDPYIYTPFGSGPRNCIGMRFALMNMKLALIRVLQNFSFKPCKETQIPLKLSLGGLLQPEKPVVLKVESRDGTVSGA

Take `COC1=CC(C)C2CC3OC(=O)CC4C(C)=C(OC)C(=O)C([C@]2(C)C1=O)[C@]34C` (stereo partly specified): the Potency entry in experiment [1], in experiment [2], in experiment [3] and in experiment [5] was “inactive” in each case. Besides, the activity change, negative = inhibition in experiment [4] was 1.13% (inactive). For the same molecule, the max response was 5.55% in experiment [4] (setting [6]) and 6.48% in experiment [4] (setting [7]).

For the molecule `CC1C(=O)CCC2[C@]1(C)CCC1[C@]2(C)CC[C@@]2(C)C3CC(C)(C)CC[C@]3(C)CC[C@@]12C` (stereo partly specified), the Potency result in experiment [1], in experiment [2], in experiment [3] and in experiment [5] was “inactive” each time. For the same molecule, in experiment [4], the activity change, negative = inhibition is 2.51% (inactive). Also, the max response in experiment [4] (setting [6]) is 9.14%; in experiment [4] (setting [7]), 14.3%.

For `C=C(C)C1(O)OC(=O)C=C1OC` (stereo unspecified), the Potency result in experiment [1], in experiment [2], in experiment [3] and in experiment [5] was “inactive” throughout. Further, the activity change, negative = inhibition in experiment [4] is -0.62% (inactive). The values for the max response in experiment [4] (setting [6]) and in experiment [4] (setting [7]) were -1.24% and -2.01%, respectively.

Regarding `CCCCCC1C(=O)CCC1CC(=O)O` (stereo unspecified), the Potency entry in experiment [1], in experiment [2], in experiment [3] and in experiment [5] was “inactive” each time. Further, in experiment [4], the activity change, negative = inhibition was 5.46% (inactive). Besides, the max response in experiment [4] (setting [6]) was 21.6%; in experiment [4] (setting [7]), 28.3%.

For the molecule `COc1cc(-c2coc3cc(OC)c(OC)c(OC)c3c2=O)cc(OC)c1OC`, the Potency result in experiment [1], in experiment [2], in experiment [3] and in experiment [5] was “inactive” in each case. For the same molecule, the activity change, negative = inhibition in experiment [4] is 2.36% (inactive). The max response in experiment [4] (setting [6]) was 17.7%; in experiment [4] (setting [7]), 21.5%.

Consider `CCCCC(=O)Oc1ccccc1C(=O)O`, for which the Potency result in experiment [1], in experiment [2], in experiment [3] and in experiment [5] was “inactive” in each case. Further, in experiment [4], the activity change, negative = inhibition was -0.236% (inactive). Moreover, the figures for the max response in experiment [4] (setting [6]) and in experiment [4] (setting [7]) were 5.62% and 5.3%, respectively.

On to `Nc1nc2c(c(=O)[nH]1)N(C=O)C(CNc1ccc(C(=O)NC(CCC(=O)O)C(=O)O)cc1)CN2` (stereo unspecified), for which the Potency entry in experiment [1], in experiment [2], in experiment [3] and in experiment [5] was “inactive” each time. Moreover, in experiment [4], the activity change, negative = inhibition was 6.17% (inactive). Also, the max response in experiment [4] (setting [6]) was 17.6%; in experiment [4] (setting [7]), 27.2%.

Regarding `CC(=O)OCC(=O)[C@]1(O)C(OC(C)=O)CC2C3CCC4=CC(=O)C=C[C@@]4(C)[C@]3(F)C(O)C[C@]21C` (stereo partly specified), the Potency result in experiment [1], in experiment [2], in experiment [3] and in experiment [5] was “inactive” each time. The activity change, negative = inhibition in experiment [4] was 2.18% (inactive). In addition, the max response in experiment [4] (setting [6]) was found to be 7.55%; in experiment [4] (setting [7]) it was 12.5%.

As to `CCC(CO)NCCNC(CC)CO` (stereo unspecified), the Potency result in experiment [1], in experiment [2], in experiment [3] and in experiment [5] was “inactive” each time. In experiment [4], the activity change, negative = inhibition was -3.77% (inactive). The max response in experiment [4] (setting [6]) was found to be 8.09%; in experiment [4] (setting [7]) it was 6.63%.

Turning to `CC(=O)OC1CCC2(C)C(=CC=C3C2CCC2(C)C3CCC2C(C)/C=C/C(C)C(C)C)C1(C)C` (stereo unspecified), the Potency entry in experiment [1], in experiment [2], in experiment [3] and in experiment [5] was “inactive” each time. Further, the activity change, negative = inhibition in experiment [4] is 1.79% (inactive). Besides, the max response came to 12.2% in experiment [4] (setting [6]) and 14.9% in experiment [4] (setting [7]).

As to `CC1=C(/C=C/C(C)=C/C=C/C(C)=C/C=C/C=C(C)/C=C/C=C(C)/C=C/C2=C(C)C(=O)C(O)CC2(C)C)C(C)(C)CC(O)C1=O` (stereo unspecified), the Potency result in experiment [1], in experiment [2], in experiment [3] and in experiment [5] was “inactive” throughout. Further, the activity change, negative = inhibition in experiment [4] is 2.55% (inactive). The max response in experiment [4] (setting [6]) worked out at 25.7%; in experiment [4] (setting [7]), 27.4%.

Regarding `OC1C2COC(O2)[C@H](O)C1O` (stereo partly specified), the Potency entry in experiment [1], in experiment [2], in experiment [3] and in experiment [5] was “inactive” throughout. Moreover, the activity change, negative = inhibition in experiment [4] is 7.67% (inactive). Moreover, the max response came to 12.6% in experiment [4] (setting [6]) and 22.2% in experiment [4] (setting [7]).

On to `C[C@@H]1OC(OC2CC[C@@]3(C)C(CC[C@@]4(C)C3CC=C3C5CC(C)(C)CC[C@]5(C(=O)OC5OCC(O)[C@@H](O)[C@@H]5OC5O[C@@H](C)[C@H](O[C@H]6OC(CO)C(O)C(O)C6O)C(O)C5O)C(O)C[C@@]34C)C2(C)C)C(O)C(O)[C@H]1OC1OCC(O)C(O)[C@H]1O` (stereo partly specified), for which the Potency result in experiment [1], in experiment [2], in experiment [3] and in experiment [5] was “inactive” each time. In addition, in experiment [4], the activity change, negative = inhibition was 1.15% (inactive). For the same molecule, the max response in experiment [4] (setting [6]) is -28.2%; in experiment [4] (setting [7]) it was -26.8%.

`CCNC(=O)CCC(N)C(=O)O` (stereo unspecified): the Potency entry in experiment [1], in experiment [2], in experiment [3] and in experiment [5] was “inactive” throughout. Also, in experiment [4], the activity change, negative = inhibition is 2.77% (inactive). The max response in experiment [4] (setting [6]) stood at 9.46%; in experiment [4] (setting [7]) it was 16.9%.

Consider `O=C(NCO)c1cccnc1`, for which the Potency entry in experiment [1], in experiment [2], in experiment [3] and in experiment [5] was “inactive” throughout. Besides, the activity change, negative = inhibition in experiment [4] is 5.95% (inactive). The max response in experiment [4] (setting [6]) was determined as 14.8%; in experiment [4] (setting [7]), 25.7%.

As to `CC(CCC(=O)O)C1CCC2C3CC[C@@H]4CCCC[C@@]4(C)C3CC[C@@]12C` (stereo partly specified), the Potency result in experiment [1], in experiment [2], in experiment [3] and in experiment [5] was “inactive” in each case. For the same molecule, in experiment [4], the activity change, negative = inhibition is 2.19% (inactive). Moreover, the figures for the max response in experiment [4] (setting [6]) and in experiment [4] (setting [7]) were 13.8% and 19%, respectively.

Consider `C[C@@]12CCC(O)C[C@H]1CCc1ccccc12` (stereo partly specified), for which the Potency entry in experiment [1], in experiment [2], in experiment [3] and in experiment [5] was “inactive” in each case. Besides, in experiment [4], the activity change, negative = inhibition was 1.53% (inactive). In addition, the max response in experiment [4] (setting [6]) is 0.578%; in experiment [4] (setting [7]), 6.01%.

Consider `C=C(C)C1CC=C(CO)CC1` (stereo unspecified), for which the Potency result in experiment [1], in experiment [2], in experiment [3] and in experiment [5] was “inactive” each time. The activity change, negative = inhibition in experiment [4] is 0.669% (inactive). Moreover, the max response in experiment [4] (setting [6]) is -1.53%; in experiment [4] (setting [7]) it was 1.38%.

Take `CC1CC[C@@]2(OC1)OC1CC3C4CC=C5CC(O)CC[C@@]5(C)C4CC[C@]3(C)C1C2C` (stereo partly specified): the Potency result in experiment [1], in experiment [2], in experiment [3] and in experiment [5] was “inactive” throughout. Besides, the activity change, negative = inhibition in experiment [4] is 5.92% (inactive). Besides, the max response was found to be 10.1% in experiment [4] (setting [6]) and 19% in experiment [4] (setting [7]).

In the case of `Cc1ccc2c(c1)CC[C@H]1CC(=O)CC[C@@]21C`, in experiment [1], the Potency was 15.8 µM (active). Further, the Potency result in experiment [2], in experiment [3] and in experiment [5] was “inactive” in each case. For the same molecule, the activity change, negative = inhibition in experiment [4] is 2.54% (inactive). The values for the max response in experiment [4] (setting [6]) and in experiment [4] (setting [7]) were -2.47% and 1.9%, respectively.

As for `CC(=O)NC(CC(=O)O)C(=O)O` (stereo unspecified), the Potency result in experiment [1], in experiment [2], in experiment [3] and in experiment [5] was “inactive” throughout. Also, the activity change, negative = inhibition in experiment [4] is 2.97% (inactive). Further, the max response in experiment [4] (setting [6]) is 13.4%; in experiment [4] (setting [7]), 18%.

As to `CC(=O)Oc1ccc2c(c1)CCC1C2CC[C@@]2(C)C1CC(OC(C)=O)C2OC(C)=O` (stereo partly specified), the Potency result in experiment [1], in experiment [2], in experiment [3] and in experiment [5] was “inactive” throughout. Also, the activity change, negative = inhibition in experiment [4] was 5.31% (inactive). Moreover, the results for the max response in experiment [4] (setting [6]) and in experiment [4] (setting [7]) were 10.1% and 17.4%, respectively.

Take `CC(=O)OCC(=O)C1CCC2C3CC=C4CC(O)CC[C@@]4(C)C3CC[C@]12C` (stereo partly specified): the Potency entry in experiment [1], in experiment [2], in experiment [3] and in experiment [5] was “inactive” throughout. Also, the activity change, negative = inhibition in experiment [4] was 8.84% (inactive). Moreover, the max response in experiment [4] (setting [6]) amounted to 22.6%; in experiment [4] (setting [7]) it was 38.3%.
